Assay results taken from the supplement of paper PMC10849652.
About 8,800 targets were measured; listed, in parts, are those with a hit and a random draw of the rest. About 0.5% of all pairs of compound and target were hits.

Tests used:
Experiment in all cases: log2 fold change, soluble protein after heating vs DMSO (PISA); higher = thermal stabilisation; K562 lysate, 10 uM; active = over 0.2 and 3.5 SD of the protein, either way, in both replicates (recomputed)
vemurafenib = compound: CCCS(=O)(=O)Nc1ccc(F)c(C(=O)c2c[nH]c3ncc(-c4ccc(Cl)cc4)cc23)c1F [vemurafenib]
Method in brief: (§1)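 K562 pellets were dounce-homogenised in PBS pH 7.4 containing 1 mM MgCl2, and the crude extract, at 1 mg/mL protein, was exposed to 10 μM compound for 30 min. Aliquots were heated for 3 min across 48°C-58°C, pooled, brought to 0.5% NP-40 at 4°C and spun at 21,000xg for 90 min, with the supernatant taken as soluble protein. TMTpro 16plex LC-MS/MS with equalised channel sums quantified that protein. Values are log-two fold changes in thermal stability relative to solvent controls, taken from duplicates.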

[1] = compound: CCCS(=O)(=O)Nc1ccc(F)c(C(=O)c2c[nH]c3ncc(Cl)cc23)c1F
Method in brief: as §1

barasertib = compound: CCN(CCCOc1ccc2c(Nc3cc(CC(=O)Nc4cccc(F)c4)[nH]n3)ncnc2c1)CCOP(=O)(O)O [barasertib]
Method in brief: as §1

[2] = compound: CC[C@@H]1C(=O)N(C)c2cnc(Nc3ccc(C(=O)NC4CCN(C)CC4)cc3OC)nc2N1C1CCCC1
Method in brief: as §1

volasertib = compound: CC[C@@H]1C(=O)N(C)c2cnc(Nc3ccc(C(=O)N[C@H]4CC[C@H](N5CCN(CC6CC6)CC5)CC4)cc3OC)nc2N1C(C)C [volasertib]
Method in brief: as §1

[3] = compound: CCn1c(C(=O)N(C2CC2)C2CC2)cc2c3c(ncn3C)c(Nc3cc(C)n(C)n3)nc21
Method in brief: as §1

[4] = compound: CCn1cc(-c2ccnc3[nH]c(-c4cccc(CN(C)C)c4)cc23)c(-c2ccc(NC(=O)N(C)C)cc2)n1
Method in brief: as §1

[5] = compound: CN1CCC(CNc2ccc3ncc(-c4cccc(OC(F)(F)F)c4)n3n2)CC1
Method in brief: as §1

saracatinib = compound: CN1CCN(CCOc2cc(OC3CCOCC3)c3c(Nc4c(Cl)ccc5c4OCO5)ncnc3c2)CC1 [saracatinib]
Method in brief: as §1

sotrastaurin = compound: CN1CCN(c2nc(C3=C(c4c[nH]c5ccccc45)C(=O)NC3=O)c3ccccc3n2)CC1 [sotrastaurin]
Method in brief: as §1

alvocidib = compound: CN1CC[C@H](c2c(O)cc(O)c3c(=O)cc(-c4ccccc4Cl)oc23)[C@H](O)C1 [alvocidib]
Method in brief: as §1

Tubastatin A = compound: CN1CCc2c(c3ccccc3n2Cc2ccc(C(=O)NO)cc2)C1 [Tubastatin A]
Method in brief: as §1

[6] = compound: CNC(=O)C1=CC=CC=C1NC2=NC(=NC=C2Cl)NC3=C(C=C(C=C3)N4CCOCC4)OC
Method in brief: as §1

defactinib = compound: CNC(=O)c1ccc(Nc2ncc(C(F)(F)F)c(NCc3nccnc3N(C)S(C)(=O)=O)n2)cc1 [defactinib]
Method in brief: as §1

[7] = compound: CNc1nc(-c2ccc3c(N)n[nH]c3c2)cc(N2C[C@@H](C(=O)NC3CCCCC3)CC[C@H]2C)n1
Method in brief: as §1

encorafenib = compound: COC(=O)N[C@@H](C)CNc1nccc(-c2cn(C(C)C)nc2-c2cc(Cl)cc(NS(C)(=O)=O)c2F)n1 [encorafenib]
Method in brief: as §1

[8] = compound: COC(=O)[C@H](CCSC)NC(=O)C1=C(C=C(C=C1)NC[C@H](CS)N)C2=CC=CC=C2
Method in brief: as §1

alisertib = compound: COc1cc(Nc2ncc3c(n2)-c2ccc(Cl)cc2C(c2c(F)cccc2OC)=NC3)ccc1C(=O)O [alisertib]
Method in brief: as §1

[9] = compound: COc1cc2nc(-c3cc(F)ccc3O)nc(N[C@@H]3CNC[C@H]3C(C)(C)O)c2cc1OC
Method in brief: as §1

gefitinib = compound: COc1cc2ncnc(Nc3ccc(F)c(Cl)c3)c2cc1OCCCN1CCOCC1 [gefitinib]
Method in brief: as §1

Measured: log2 fold change

MGST1 (UniProt P10620)
Sequence of UniProt P10620 (P10620 whole entry, looked up): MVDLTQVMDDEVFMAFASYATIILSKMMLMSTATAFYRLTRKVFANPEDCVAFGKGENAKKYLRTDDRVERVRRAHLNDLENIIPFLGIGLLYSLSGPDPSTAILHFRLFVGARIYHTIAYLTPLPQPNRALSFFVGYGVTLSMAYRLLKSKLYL
active: [4] 0.279
inactive: vemurafenib 0.015 | [1] 0.018 | barasertib 0.027 | [2] 0.097 | volasertib 0.07 | [3] -0.036 | [5] -0.069 | saracatinib 0.068 | sotrastaurin -0.013 | alvocidib 0.033 | Tubastatin A -0.011 | [6] 0.07 | defactinib 0.02 | [7] 0.038 | encorafenib 0.007 | [8] 0.001 | alisertib 0.009 | [9] 0.023 | gefitinib -0.066

LARS (UniProt Q9P2J5)
Sequence of UniProt Q9P2J5 (Q9P2J5 whole entry, looked up): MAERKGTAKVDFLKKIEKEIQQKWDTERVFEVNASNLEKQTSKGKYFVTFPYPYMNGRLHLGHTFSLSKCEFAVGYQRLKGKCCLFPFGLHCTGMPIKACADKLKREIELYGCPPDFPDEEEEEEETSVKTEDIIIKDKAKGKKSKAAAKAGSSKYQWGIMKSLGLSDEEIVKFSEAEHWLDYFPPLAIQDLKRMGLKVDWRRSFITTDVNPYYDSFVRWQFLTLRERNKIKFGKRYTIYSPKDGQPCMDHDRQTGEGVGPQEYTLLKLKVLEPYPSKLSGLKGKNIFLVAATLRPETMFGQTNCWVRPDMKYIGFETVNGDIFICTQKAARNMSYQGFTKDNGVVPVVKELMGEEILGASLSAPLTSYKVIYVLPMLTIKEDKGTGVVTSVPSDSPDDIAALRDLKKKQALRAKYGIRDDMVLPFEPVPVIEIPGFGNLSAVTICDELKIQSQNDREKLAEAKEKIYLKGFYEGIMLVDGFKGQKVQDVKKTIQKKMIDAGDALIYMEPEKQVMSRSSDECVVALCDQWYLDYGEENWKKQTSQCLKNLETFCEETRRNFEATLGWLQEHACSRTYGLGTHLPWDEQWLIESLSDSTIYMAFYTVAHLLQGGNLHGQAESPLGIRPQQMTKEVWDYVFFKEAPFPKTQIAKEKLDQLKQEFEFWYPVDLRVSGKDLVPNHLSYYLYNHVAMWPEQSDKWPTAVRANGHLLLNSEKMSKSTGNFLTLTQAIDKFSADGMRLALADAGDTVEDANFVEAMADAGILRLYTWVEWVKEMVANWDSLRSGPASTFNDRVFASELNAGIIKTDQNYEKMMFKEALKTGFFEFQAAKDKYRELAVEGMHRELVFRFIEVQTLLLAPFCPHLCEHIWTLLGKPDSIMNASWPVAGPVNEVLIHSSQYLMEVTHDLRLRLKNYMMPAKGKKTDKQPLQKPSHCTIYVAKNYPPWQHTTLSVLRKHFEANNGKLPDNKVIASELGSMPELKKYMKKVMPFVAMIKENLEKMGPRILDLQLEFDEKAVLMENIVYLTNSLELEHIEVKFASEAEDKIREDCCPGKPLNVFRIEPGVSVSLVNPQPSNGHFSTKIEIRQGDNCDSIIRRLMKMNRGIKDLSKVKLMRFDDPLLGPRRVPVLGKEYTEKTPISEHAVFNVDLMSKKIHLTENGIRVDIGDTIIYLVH
inactive: vemurafenib -0.005 | [1] 0.006 | barasertib 0.006 | [2] -0.069 | volasertib -0.063 | [3] 0.045 | [4] 0.008 | [5] -0.058 | saracatinib -0.023 | sotrastaurin -0.002 | alvocidib 0.051 | Tubastatin A -0.153 | [6] 0.006 | defactinib 0.023 | [7] -0.054 | encorafenib 0.001 | [8] 0.097 | alisertib 0.01 | [9] -0.013 | gefitinib -0.007

METTL7A (UniProt Q9H8H3)
Sequence of UniProt Q9H8H3 (Q9H8H3 whole entry, looked up): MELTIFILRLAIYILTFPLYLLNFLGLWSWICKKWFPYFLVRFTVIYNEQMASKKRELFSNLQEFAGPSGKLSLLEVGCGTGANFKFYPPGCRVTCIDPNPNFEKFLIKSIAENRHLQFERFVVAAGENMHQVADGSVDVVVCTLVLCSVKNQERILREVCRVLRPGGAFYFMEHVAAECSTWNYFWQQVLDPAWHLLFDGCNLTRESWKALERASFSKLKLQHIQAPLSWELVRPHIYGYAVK
inactive: vemurafenib -0.08 | [1] 0.056 | barasertib -0.123 | [2] -0.022 | volasertib 0.226 | [3] -0.018 | [4] 0.014 | [5] 0.081 | saracatinib -0.028 | sotrastaurin -0.028 | alvocidib -0.079 | Tubastatin A 0.014 | [6] 0.003 | defactinib 0.011 | [7] 0.041 | encorafenib -0.041 | [8] 0.151 | alisertib -0.036 | [9] -0.01 | gefitinib -0.046

KIF2A isoform 4 (UniProt O00139)
Sequence of UniProt O00139 (O00139 whole entry, looked up): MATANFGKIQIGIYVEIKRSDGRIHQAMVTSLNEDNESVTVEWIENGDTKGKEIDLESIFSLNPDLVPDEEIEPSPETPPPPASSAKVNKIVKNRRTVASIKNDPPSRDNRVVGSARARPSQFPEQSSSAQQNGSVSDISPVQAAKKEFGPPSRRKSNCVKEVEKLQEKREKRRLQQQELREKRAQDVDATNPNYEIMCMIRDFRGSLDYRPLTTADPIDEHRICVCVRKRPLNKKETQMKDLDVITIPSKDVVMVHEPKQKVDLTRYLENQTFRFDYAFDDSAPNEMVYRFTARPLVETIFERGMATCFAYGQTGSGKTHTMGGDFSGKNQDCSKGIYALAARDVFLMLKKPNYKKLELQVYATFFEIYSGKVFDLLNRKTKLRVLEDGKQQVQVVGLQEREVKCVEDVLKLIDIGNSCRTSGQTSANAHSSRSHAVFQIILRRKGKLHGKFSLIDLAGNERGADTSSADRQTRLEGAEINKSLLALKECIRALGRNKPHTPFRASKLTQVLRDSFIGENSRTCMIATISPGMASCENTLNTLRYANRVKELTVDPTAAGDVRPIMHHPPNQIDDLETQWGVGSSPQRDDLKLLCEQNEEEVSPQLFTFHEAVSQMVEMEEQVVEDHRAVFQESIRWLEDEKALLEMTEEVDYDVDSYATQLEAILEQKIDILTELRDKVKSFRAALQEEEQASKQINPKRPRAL
inactive: vemurafenib -0.006 | [1] 0 | barasertib -0.014 | [2] -0.117 | volasertib -0.032 | [3] 0.042 | [4] -0.013 | [5] 0.009 | saracatinib 0.021 | sotrastaurin 0.023 | alvocidib 0 | Tubastatin A -0.148 | [6] 0.005 | defactinib 0.01 | [7] -0.024 | encorafenib 0.012 | [8] 0.093 | alisertib 0.004 | [9] -0.014 | gefitinib 0.011

MAPK3 (UniProt P27361)
Sequence of UniProt P27361 (P27361 whole entry, looked up): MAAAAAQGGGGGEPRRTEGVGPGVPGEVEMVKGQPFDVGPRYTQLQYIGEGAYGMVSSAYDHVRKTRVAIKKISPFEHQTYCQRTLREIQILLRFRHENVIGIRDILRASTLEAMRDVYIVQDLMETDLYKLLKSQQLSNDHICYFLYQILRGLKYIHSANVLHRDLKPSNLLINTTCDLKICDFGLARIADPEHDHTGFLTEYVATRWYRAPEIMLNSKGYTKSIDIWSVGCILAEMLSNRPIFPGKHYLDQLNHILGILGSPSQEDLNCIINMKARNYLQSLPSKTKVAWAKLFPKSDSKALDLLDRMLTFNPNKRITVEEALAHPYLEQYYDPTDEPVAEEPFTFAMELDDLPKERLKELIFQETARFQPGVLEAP
active: [6] 0.29
inactive: vemurafenib 0.013 | [1] -0.024 | barasertib -0.026 | [2] 0.01 | volasertib -0.011 | [3] -0.031 | [4] 0 | [5] 0.026 | saracatinib 0 | sotrastaurin -0.017 | alvocidib 0.018 | Tubastatin A 0.037 | defactinib 0.061 | [7] 0.079 | encorafenib -0.035 | [8] 0.05 | alisertib -0.028 | [9] 0.052 | gefitinib -0.018

LUC7L (UniProt Q9NQ29)
Sequence of UniProt Q9NQ29 (Q9NQ29 whole entry, looked up): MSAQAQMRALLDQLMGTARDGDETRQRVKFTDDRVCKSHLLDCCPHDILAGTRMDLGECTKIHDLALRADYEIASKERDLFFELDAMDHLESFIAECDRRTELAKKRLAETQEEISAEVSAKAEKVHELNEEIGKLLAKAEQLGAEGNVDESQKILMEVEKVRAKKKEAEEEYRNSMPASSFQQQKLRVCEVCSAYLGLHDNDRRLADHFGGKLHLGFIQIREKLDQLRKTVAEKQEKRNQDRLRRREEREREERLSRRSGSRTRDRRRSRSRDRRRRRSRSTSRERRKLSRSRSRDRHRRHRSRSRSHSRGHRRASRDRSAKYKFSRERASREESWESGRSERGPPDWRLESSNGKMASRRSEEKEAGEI
active: alvocidib -0.259
inactive: vemurafenib 0.019 | [1] -0.014 | barasertib 0.024 | [2] -0.072 | volasertib 0.028 | [3] -0.004 | [4] 0.172 | [5] -0.008 | saracatinib -0.013 | sotrastaurin -0.068 | Tubastatin A 0.015 | [6] -0.117 | defactinib -0.075 | [7] 0.002 | encorafenib 0.065 | [8] -0.039 | alisertib 0.033 | [9] 0.01 | gefitinib 0.037

MAT2B (UniProt Q9NZL9)
Sequence of UniProt Q9NZL9 (Q9NZL9 whole entry, looked up): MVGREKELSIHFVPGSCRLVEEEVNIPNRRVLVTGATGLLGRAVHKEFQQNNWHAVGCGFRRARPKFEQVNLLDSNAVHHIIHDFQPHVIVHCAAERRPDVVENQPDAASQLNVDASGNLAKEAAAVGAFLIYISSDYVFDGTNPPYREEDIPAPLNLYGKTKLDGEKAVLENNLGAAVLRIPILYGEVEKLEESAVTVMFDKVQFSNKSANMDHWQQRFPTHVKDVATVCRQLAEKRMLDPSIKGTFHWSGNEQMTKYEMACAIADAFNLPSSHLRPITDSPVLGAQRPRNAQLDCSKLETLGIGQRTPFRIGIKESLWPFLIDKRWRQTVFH
inactive: vemurafenib 0.036 | [1] 0.016 | barasertib 0.001 | [2] -0.019 | volasertib -0.006 | [3] -0.015 | [4] 0.13 | [5] 0 | saracatinib -0.018 | sotrastaurin 0.013 | alvocidib -0.028 | Tubastatin A 0.063 | [6] -0.013 | defactinib 0.003 | [7] -0.01 | encorafenib -0.009 | [8] -0.006 | alisertib 0.032 | [9] 0.016 | gefitinib -0.006

MORF4L1 isoform 2 (UniProt Q9UBU8)
Sequence of UniProt Q9UBU8 (Q9UBU8 whole entry, looked up): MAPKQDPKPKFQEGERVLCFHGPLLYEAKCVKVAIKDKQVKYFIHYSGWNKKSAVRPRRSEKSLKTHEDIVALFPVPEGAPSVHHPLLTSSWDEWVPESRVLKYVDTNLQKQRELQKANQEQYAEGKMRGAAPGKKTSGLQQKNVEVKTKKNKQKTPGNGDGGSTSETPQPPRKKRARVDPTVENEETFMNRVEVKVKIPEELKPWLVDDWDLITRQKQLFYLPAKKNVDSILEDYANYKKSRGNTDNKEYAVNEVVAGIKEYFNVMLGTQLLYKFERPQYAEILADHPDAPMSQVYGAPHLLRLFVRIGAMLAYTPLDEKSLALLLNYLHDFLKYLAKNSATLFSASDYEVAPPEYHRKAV
active: [7] 0.247
inactive: vemurafenib 0.034 | [1] -0.017 | barasertib 0.007 | [2] 0.016 | volasertib 0 | [3] -0.005 | [4] -0.036 | [5] 0.131 | saracatinib 0.038 | sotrastaurin 0.019 | alvocidib -0.01 | Tubastatin A 0.001 | [6] -0.001 | defactinib -0.005 | encorafenib -0.023 | [8] -0.021 | alisertib 0.045 | [9] 0.044 | gefitinib 0.008

MLXIP (UniProt Q9HAP2)
Sequence of UniProt Q9HAP2 (Q9HAP2 whole entry, looked up): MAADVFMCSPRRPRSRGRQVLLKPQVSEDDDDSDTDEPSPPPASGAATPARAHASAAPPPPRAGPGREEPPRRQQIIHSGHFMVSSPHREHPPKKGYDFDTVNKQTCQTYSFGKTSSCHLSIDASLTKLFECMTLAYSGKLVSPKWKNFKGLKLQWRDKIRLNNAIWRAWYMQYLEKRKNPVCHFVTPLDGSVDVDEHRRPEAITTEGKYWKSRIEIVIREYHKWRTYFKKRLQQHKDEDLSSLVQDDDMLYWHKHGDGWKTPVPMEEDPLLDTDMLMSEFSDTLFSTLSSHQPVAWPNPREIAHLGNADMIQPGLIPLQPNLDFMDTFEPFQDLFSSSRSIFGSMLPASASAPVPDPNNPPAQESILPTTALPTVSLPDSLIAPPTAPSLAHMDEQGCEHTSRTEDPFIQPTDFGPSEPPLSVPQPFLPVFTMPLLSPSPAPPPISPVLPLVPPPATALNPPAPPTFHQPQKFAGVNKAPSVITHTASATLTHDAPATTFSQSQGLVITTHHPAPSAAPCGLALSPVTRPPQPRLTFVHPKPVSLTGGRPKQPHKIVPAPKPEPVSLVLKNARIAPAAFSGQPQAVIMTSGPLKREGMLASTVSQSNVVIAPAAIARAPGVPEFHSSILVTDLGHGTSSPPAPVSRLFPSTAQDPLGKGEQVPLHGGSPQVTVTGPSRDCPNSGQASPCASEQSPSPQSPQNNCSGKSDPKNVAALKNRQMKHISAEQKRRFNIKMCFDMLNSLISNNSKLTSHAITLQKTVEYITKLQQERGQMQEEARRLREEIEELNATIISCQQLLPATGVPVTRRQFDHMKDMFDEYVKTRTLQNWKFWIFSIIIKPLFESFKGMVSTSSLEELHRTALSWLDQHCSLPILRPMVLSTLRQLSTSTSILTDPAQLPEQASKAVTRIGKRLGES
inactive: vemurafenib 0.004 | [1] 0.013 | barasertib 0.019 | [2] -0.032 | volasertib -0.041 | [3] 0.028 | [4] -0.045 | [5] 0.093 | saracatinib 0 | sotrastaurin 0.008 | alvocidib -0.035 | Tubastatin A -0.016 | [6] -0.049 | defactinib -0.029 | [7] -0.017 | encorafenib 0.027 | [8] -0.016 | alisertib 0.002 | [9] -0.051 | gefitinib -0.047

MCCC1 (UniProt Q96RQ3)
inactive: vemurafenib 0.065 | [1] 0.009 | barasertib 0.015 | [2] 0.005 | volasertib -0.034 | [3] -0.025 | [4] 0.139 | [5] -0.059 | saracatinib 0.028 | sotrastaurin 0.054 | alvocidib 0.063 | Tubastatin A -0.036 | [6] 0.003 | defactinib -0.002 | [7] -0.025 | encorafenib 0.012 | [8] -0.057 | alisertib 0 | [9] 0.001 | gefitinib 0.017

KIF3C (UniProt O14782)
inactive: vemurafenib 0.565 | [1] -0.213 | [2] -0.296 | volasertib 0.186 | [3] 0.018 | [4] -0.138 | [5] -0.037 | saracatinib 0.02 | sotrastaurin -0.022 | alvocidib 0.033 | Tubastatin A -0.018 | [6] -0.01 | defactinib 0.157 | [7] 0.058 | encorafenib 0.101 | [8] 0.024 | alisertib 0.247 | [9] 0.07 | gefitinib -0.029

KRAS (UniProt P01116)
Sequence of UniProt P01116 (P01116 whole entry, looked up): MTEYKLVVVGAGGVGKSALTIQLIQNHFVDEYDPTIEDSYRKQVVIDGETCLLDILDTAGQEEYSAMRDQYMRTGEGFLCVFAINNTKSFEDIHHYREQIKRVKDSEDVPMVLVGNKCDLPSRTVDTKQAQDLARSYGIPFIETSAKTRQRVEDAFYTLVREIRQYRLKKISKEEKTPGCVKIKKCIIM
active: [4] -0.278
inactive: vemurafenib 0.061 | [1] 0.019 | [2] 0.019 | volasertib 0.063 | [3] -0.053 | [5] 0.06 | saracatinib 0.066 | sotrastaurin 0.012 | alvocidib -0.071 | Tubastatin A 0.059 | [6] -0.048 | defactinib -0.01 | [7] -0.005 | encorafenib 0.01 | [8] 0.043 | alisertib -0.016 | [9] -0.042 | gefitinib 0.139
